Common to all, as to experiment: DAPPL (digital affinity profiling via proximity ligation, sequencing); 10 mM Tris-HCl pH 7.5, 50 mM NaCl, 1 mM DTT, 4% glycerol, room temperature, 30 min; GST-TFs on glutathione beads, 16-mer random dsDNA library, 0.1% formaldehyde crosslink after washing; high values mean tight binding
In one assay the target is T1, FEV (Homo sapiens, UniProt Q99581 1-238).
T1 sequence: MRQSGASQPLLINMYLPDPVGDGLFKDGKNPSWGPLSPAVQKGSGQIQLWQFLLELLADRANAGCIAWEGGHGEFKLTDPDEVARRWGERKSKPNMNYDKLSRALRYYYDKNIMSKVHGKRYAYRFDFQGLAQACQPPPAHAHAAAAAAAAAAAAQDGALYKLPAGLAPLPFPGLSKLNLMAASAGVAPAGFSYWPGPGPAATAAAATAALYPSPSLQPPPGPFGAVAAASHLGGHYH
Conditions: protein: recombinant; tags: N-terminal GST; dsDNA, one strand shown. In a few lines: (§1)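 Each value of binding signal is a hexamer's read frequency for a factor divided by the same hexamer's frequency in the tag-only sample. Barcoded, bead-captured GST fusions of human transcription factors made in yeast were pooled with that sample and incubated with 200 nmole of a random double-stranded 16-mer DNA library in Tris/NaCl/DTT/glycerol buffer at room temperature for 30 min. Washing, 0.1% formaldehyde crosslinking, proximity ligation, PCR and Illumina NextSeq500 sequencing followed.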

A further assay has as its target ETV5 (Homo sapiens, UniProt P41161 1-510). The conditions noted are these: protein: recombinant; tags: N-terminal GST; dsDNA, one strand shown. An outline of the steps:
as §1

A further assay concerns the target HSF1 (Homo sapiens, UniProt Q00613 1-529). The conditions noted are these: protein: recombinant; tags: N-terminal GST; chain copies: 3; dsDNA, one strand shown. An outline of the steps: as §1
Another assay addresses T2, SPIC (Homo sapiens, UniProt Q8N5J4 1-248).
T2 sequence: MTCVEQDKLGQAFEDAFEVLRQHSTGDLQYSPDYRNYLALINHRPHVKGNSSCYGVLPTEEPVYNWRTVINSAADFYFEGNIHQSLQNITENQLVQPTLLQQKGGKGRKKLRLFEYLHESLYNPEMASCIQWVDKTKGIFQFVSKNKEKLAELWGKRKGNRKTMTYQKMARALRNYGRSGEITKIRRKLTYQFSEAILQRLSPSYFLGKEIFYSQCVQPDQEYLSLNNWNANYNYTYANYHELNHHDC
Conditions: protein: recombinant; tags: N-terminal GST; dsDNA, one strand shown. An outline of the steps: as §1

For the next assay, the target named is ELF4 (Homo sapiens, UniProt Q99607 1-663). The conditions noted are these: protein: recombinant; tags: N-terminal GST; dsDNA, one strand shown. In a few lines: as §1
For a further assay, the target named is T3, ELK4 (Homo sapiens, UniProt P28324-2 1-405).
T3 sequence: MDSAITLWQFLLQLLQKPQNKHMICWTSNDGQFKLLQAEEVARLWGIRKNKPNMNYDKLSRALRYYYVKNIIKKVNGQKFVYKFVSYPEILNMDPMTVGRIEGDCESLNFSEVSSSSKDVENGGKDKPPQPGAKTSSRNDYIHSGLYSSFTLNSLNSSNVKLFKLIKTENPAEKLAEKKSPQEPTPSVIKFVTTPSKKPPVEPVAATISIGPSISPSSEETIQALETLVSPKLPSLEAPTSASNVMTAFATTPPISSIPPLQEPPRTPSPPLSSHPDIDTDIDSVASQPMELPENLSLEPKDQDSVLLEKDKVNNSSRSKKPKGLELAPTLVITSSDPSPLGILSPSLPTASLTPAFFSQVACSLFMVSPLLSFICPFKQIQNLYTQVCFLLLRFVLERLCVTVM
The conditions noted are these: protein: recombinant; tags: N-terminal GST; dsDNA, one strand shown. An outline of the steps:
as §1

In another assay the target is T4, ETV2 (Homo sapiens, UniProt O00321 1-342).
T4 sequence: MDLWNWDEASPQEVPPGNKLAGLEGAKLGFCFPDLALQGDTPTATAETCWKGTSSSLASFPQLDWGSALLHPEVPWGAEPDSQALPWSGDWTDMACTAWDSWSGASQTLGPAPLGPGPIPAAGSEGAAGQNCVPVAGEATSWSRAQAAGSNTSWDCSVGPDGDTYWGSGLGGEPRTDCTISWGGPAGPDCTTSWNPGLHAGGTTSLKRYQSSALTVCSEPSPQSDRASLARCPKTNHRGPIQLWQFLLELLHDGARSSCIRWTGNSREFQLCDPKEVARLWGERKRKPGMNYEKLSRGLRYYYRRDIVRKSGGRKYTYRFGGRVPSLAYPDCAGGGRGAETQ
The conditions noted are these: protein: recombinant; tags: N-terminal GST; dsDNA, one strand shown. In a few lines: as §1

The target in the next assay is T5, ELF3 (Homo sapiens, UniProt P78545 1-371).
T5 sequence: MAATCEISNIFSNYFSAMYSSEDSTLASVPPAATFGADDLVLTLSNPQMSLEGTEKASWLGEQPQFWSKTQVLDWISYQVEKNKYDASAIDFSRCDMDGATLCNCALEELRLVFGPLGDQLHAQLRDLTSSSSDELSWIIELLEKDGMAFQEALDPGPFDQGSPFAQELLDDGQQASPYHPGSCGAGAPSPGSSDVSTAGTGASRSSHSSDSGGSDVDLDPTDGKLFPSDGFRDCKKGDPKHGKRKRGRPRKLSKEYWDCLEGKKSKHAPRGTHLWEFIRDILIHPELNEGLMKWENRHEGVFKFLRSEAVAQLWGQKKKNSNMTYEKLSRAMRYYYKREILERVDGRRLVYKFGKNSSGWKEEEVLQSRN
Conditions: protein: recombinant; tags: N-terminal GST; dsDNA, one strand shown. An outline of the steps:
as §1

In a further assay the target is CRX (Homo sapiens, UniProt O43186 1-299). Conditions: protein: recombinant; tags: N-terminal GST; dsDNA, one strand shown. In a few lines:
as §1

Another assay addresses ETV1 (Homo sapiens, UniProt P50549 1-477). The conditions noted are these: protein: recombinant; tags: N-terminal GST; dsDNA, one strand shown. In a few lines:
as §1

The next assay has as its target T6, ERF (Homo sapiens, UniProt P50548 1-548).
T6 sequence: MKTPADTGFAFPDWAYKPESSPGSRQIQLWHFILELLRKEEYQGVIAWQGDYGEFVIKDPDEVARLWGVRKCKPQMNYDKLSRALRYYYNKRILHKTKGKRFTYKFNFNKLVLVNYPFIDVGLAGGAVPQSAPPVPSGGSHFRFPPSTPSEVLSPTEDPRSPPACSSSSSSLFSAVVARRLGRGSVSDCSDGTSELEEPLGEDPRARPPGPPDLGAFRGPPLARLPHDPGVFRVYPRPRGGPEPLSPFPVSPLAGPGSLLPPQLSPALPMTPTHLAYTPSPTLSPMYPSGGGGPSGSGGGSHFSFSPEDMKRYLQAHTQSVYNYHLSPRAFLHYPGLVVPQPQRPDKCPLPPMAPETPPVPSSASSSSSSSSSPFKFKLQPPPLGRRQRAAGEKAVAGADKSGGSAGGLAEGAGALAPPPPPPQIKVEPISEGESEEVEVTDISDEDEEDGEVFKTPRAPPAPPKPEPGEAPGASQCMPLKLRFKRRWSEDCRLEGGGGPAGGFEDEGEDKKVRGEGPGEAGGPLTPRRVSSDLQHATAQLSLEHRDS
The conditions noted are these: protein: recombinant; tags: N-terminal GST; dsDNA, one strand shown. An outline of the steps:
as §1

The target of a further assay is T7, ETV3L (Homo sapiens, UniProt Q6ZN32 1-361).
T7 sequence: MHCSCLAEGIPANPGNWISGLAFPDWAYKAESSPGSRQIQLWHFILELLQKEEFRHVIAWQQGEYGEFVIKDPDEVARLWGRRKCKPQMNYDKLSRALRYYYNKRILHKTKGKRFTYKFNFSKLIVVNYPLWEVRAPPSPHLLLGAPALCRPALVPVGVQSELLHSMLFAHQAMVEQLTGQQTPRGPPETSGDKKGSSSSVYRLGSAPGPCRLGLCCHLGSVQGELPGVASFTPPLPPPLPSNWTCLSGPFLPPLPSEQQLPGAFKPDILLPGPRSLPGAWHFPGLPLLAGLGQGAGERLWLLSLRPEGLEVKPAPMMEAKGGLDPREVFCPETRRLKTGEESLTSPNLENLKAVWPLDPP
Conditions: protein: recombinant; tags: N-terminal GST; dsDNA, one strand shown. In a few lines:
as §1

The next assay has as its target T8, ETS2 (Homo sapiens, UniProt P15036 1-469).
T8 sequence: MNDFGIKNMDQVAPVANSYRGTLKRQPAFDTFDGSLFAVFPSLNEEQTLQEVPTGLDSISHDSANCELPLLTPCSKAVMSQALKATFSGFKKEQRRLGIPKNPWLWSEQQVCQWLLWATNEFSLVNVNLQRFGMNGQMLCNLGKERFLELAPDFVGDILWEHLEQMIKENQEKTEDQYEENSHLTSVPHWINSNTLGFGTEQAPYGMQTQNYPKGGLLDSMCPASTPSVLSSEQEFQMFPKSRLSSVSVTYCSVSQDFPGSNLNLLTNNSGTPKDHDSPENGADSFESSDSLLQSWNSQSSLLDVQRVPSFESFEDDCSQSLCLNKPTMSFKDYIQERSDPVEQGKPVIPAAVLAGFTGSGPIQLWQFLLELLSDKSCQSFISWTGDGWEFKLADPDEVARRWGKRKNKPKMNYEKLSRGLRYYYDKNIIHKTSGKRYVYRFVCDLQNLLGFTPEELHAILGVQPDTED
The conditions noted are these: protein: recombinant; tags: N-terminal GST; dsDNA, one strand shown. An outline of the steps: as §1

The next assay has as its target T9, SPDEF (Homo sapiens, UniProt O95238 1-335).
T9 sequence: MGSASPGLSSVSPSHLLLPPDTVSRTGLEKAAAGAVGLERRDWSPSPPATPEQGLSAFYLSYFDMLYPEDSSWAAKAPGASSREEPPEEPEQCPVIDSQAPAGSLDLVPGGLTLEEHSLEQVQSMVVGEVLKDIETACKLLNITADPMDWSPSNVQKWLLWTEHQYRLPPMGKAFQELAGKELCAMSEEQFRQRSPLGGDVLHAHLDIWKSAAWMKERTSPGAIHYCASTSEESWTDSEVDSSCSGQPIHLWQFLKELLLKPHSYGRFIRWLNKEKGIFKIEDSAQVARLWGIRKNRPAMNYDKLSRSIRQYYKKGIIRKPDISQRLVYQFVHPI
The conditions noted are these: protein: recombinant; tags: N-terminal GST; dsDNA, one strand shown. In a few lines:
as §1

For another assay, the target named is T10, ETV7 (Homo sapiens, UniProt Q9Y603 1-341).
T10 sequence: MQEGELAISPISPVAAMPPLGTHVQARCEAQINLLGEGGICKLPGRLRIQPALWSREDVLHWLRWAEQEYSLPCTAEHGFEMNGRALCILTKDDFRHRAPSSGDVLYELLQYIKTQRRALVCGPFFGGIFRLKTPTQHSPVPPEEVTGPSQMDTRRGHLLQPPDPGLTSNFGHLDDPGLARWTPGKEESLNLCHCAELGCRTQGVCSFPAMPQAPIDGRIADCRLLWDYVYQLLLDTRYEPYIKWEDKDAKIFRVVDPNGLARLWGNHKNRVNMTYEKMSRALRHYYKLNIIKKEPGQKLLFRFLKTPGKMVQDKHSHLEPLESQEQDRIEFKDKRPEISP
Conditions: protein: recombinant; tags: N-terminal GST; dsDNA, one strand shown. In a few lines:
as §1

The next assay deals with T11, ELF5 (Homo sapiens, UniProt Q9UKW6-2 1-255).
T11 sequence: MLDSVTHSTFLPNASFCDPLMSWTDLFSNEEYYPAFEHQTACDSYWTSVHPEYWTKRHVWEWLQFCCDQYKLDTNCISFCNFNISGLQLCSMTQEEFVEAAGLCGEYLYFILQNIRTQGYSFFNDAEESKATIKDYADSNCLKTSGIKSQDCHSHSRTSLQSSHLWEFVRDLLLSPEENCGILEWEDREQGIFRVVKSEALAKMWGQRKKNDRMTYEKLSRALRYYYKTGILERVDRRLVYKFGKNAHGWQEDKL
Conditions: protein: recombinant; tags: N-terminal GST; dsDNA, one strand shown. An outline of the steps:
as §1

For a further assay, the target named is T12, ETV3 (Homo sapiens, UniProt P41162-2 1-143).
T12 sequence: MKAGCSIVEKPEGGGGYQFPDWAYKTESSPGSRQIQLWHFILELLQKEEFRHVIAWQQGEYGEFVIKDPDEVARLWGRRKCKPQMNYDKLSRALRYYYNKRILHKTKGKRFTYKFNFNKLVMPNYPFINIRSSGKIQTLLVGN
Conditions: protein: recombinant; tags: N-terminal GST; dsDNA, one strand shown. An outline of the steps:
as §1

A further assay has as its target ETV6 (Homo sapiens, UniProt P41212 1-452). The conditions noted are these: protein: recombinant; tags: N-terminal GST; dsDNA, one strand shown. An outline of the steps:
as §1

Sequence of ELF4 (Q99607 whole entry): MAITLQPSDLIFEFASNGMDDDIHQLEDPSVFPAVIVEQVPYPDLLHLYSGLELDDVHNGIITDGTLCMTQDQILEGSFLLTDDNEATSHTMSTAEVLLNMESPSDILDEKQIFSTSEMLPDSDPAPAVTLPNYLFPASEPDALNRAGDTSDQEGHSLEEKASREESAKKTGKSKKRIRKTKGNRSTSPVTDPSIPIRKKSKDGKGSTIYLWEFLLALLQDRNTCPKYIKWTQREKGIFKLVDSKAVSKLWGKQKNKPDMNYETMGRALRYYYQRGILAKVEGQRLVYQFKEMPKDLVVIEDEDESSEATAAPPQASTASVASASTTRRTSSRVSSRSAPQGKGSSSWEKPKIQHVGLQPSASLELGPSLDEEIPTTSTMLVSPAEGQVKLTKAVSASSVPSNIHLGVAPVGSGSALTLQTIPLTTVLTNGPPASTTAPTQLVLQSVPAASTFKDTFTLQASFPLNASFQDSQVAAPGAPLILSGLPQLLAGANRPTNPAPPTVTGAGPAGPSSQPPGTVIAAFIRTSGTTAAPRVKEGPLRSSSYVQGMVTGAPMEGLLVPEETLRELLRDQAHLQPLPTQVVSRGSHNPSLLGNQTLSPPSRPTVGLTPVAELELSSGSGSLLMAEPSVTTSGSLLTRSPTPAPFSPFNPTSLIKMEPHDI
Sequence of ETV1 (P50549 whole entry): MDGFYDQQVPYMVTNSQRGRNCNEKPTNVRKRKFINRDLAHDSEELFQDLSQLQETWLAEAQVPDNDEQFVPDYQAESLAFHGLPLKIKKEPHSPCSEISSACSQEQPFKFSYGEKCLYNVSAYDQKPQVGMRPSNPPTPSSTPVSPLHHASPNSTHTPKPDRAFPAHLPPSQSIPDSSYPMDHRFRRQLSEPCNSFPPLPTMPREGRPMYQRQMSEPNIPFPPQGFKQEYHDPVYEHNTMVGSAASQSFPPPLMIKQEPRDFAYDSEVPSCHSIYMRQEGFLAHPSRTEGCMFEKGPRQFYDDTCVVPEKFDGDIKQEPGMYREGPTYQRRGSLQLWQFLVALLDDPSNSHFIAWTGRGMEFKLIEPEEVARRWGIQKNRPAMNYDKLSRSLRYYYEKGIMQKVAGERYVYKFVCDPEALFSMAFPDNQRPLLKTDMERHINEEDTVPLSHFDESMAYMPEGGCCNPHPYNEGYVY
Sequence of ETV6 (P41212 whole entry): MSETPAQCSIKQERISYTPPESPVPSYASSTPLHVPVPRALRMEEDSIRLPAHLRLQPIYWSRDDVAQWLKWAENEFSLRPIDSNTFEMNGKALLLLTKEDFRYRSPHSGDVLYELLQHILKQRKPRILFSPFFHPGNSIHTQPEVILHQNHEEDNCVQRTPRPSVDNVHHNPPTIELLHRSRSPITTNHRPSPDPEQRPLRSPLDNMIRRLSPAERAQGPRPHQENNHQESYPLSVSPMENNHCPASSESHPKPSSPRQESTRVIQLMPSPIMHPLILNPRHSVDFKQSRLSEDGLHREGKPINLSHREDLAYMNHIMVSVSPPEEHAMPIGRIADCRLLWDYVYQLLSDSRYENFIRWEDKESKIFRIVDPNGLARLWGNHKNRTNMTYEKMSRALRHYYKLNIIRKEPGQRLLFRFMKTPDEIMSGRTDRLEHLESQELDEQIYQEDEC
Sequence of ETV5 (P41161 whole entry): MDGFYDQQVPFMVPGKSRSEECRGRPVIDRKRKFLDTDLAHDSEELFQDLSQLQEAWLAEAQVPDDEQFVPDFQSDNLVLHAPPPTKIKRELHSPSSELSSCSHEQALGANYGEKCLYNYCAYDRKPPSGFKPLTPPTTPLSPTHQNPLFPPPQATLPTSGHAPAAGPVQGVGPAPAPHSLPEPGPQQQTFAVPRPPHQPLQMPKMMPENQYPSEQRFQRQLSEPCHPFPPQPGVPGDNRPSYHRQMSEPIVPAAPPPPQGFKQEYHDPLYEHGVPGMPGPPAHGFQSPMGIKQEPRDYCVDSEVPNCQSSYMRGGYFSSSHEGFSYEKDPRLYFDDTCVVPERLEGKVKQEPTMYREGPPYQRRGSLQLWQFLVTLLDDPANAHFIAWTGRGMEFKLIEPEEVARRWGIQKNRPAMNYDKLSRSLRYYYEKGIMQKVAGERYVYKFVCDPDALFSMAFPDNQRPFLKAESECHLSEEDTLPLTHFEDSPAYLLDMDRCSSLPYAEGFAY
Sequence of HSF1 (Q00613 whole entry): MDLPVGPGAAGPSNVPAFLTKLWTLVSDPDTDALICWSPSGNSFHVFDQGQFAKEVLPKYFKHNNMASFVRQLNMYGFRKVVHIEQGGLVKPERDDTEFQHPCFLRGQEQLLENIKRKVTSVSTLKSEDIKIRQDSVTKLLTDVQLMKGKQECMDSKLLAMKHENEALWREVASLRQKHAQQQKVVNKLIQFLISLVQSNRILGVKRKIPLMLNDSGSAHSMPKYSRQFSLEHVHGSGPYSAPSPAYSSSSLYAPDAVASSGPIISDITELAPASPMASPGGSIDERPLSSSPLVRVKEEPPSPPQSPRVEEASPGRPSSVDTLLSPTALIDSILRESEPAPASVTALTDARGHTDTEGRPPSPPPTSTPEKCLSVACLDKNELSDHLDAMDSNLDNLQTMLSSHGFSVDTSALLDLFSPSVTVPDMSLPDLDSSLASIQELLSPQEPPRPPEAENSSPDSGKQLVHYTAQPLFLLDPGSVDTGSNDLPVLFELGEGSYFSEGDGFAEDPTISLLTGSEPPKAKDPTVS
Sequence of CRX (O43186 whole entry): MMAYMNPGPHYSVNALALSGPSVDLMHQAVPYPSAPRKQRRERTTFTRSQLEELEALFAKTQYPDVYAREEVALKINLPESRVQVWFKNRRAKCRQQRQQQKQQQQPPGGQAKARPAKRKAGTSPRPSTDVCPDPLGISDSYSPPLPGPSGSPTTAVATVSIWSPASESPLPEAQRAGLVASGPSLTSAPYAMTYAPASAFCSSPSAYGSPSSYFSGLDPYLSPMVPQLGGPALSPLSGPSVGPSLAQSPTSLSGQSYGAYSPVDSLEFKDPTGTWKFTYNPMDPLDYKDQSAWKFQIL

As for CCTTTA, the binding signal is 1.3 fold enrichment (6-mer frequency, TF over GST control) with FEV; 1.22 fold enrichment (6-mer frequency, TF over GST control) with ETV5; 1.31 fold enrichment (6-mer frequency, TF over GST control) with HSF1; 1.32 fold enrichment (6-mer frequency, TF over GST control) with SPIC; 1.35 fold enrichment (6-mer frequency, TF over GST control) with ELF4; 1.42 fold enrichment (6-mer frequency, TF over GST control) in the assay with ELK4. Further, the binding signal with ETV2 was 1.34 fold enrichment (6-mer frequency, TF over GST control); with ELF3 it was 1.51 fold enrichment (6-mer frequency, TF over GST control); with CRX, 1.57 fold enrichment (6-mer frequency, TF over GST control); with ETV1 it was 1.37 fold enrichment (6-mer frequency, TF over GST control); in the assay with ERF it was 1.34 fold enrichment (6-mer frequency, TF over GST control); in the assay with ETV3L it was 1.38 fold enrichment (6-mer frequency, TF over GST control). In addition, the binding signal is 1.32 fold enrichment (6-mer frequency, TF over GST control) with ETS2; 1.38 fold enrichment (6-mer frequency, TF over GST control) in the assay with SPDEF; 1.23 fold enrichment (6-mer frequency, TF over GST control) with ETV7; 1.41 fold enrichment (6-mer frequency, TF over GST control) with ELF5; 1.33 fold enrichment (6-mer frequency, TF over GST control) in the assay with ETV3; 1.41 fold enrichment (6-mer frequency, TF over GST control) with ETV6.

For the origin of these results see article PMC7862700, “An all-to-all approach to the identification of sequence-specific readers for epigenetic DNA modifications on cytosine”.
